PubChem BioAssay (EPA / NIEHS)
Where a structure was tested more than once in an assay, its records may differ in their call. Activity calls are given as the source filed them. Rule for the calls: active = hit-call score of the fitted dose curve at least 0.9, where 1 is the maximum; inactive = score below 0.9.

Key:
Conditions in all cases: mRNA level, 48 h; actives raise or lower the signal
[1] = read-out: Cytochrome P450 (CYP2B6), CYP2B6 (gene 1555); experiment: LTEA_HepaRG_CYP2B6: Life Technologies and Expression Analysis (LTEA) Assay for Cytochrome P450 (CYP2B6) using HepaRG (AID 2283481)
In short: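 Differentiated human HepaRG cells in serum-free induction medium, dosed in duplicate for 48 h over 8 half-log concentrations topping at 100 uM (0.5% DMSO). CYP2B6 mRNA measured by TaqMan qRT-PCR, normalized to ACTB, GAPDH, POLR2A; bidirectional fit versus DMSO.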

[2] = read-out: Cytochrome P450 2C19 (Homo sapiens) (UniProt P33261); experiment: LTEA_HepaRG_CYP2C19: Life Technologies and Expression Analysis (LTEA) Assay for CYP2C19 using HepaRG (AID 2283482)
In short: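 Differentiated HepaRG cells in serum-free induction medium exposed 48 h in duplicate, 8 concentrations from 100 uM by half-log steps in 0.5% DMSO. CYP2C19 mRNA measured by TaqMan qRT-PCR, normalized to ACTB, GAPDH, POLR2A. Bidirectional fit versus DMSO.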

CYP2C8 (gene 1558) = experiment: LTEA_HepaRG_CYP2C8: Life Technologies and Expression Analysis (LTEA) Assay for CYP2C8 using HepaRG (AID 2283483)
In short: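 Differentiated HepaRG cells in serum-free induction medium exposed 48 h in duplicate to 8 half-log concentrations from 100 uM in 0.5% DMSO. CYP2C8 mRNA by qRT-PCR normalized to ACTB, GAPDH, POLR2A; bidirectional fit versus DMSO.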

CYP2C9 (gene 1559) = experiment: LTEA_HepaRG_CYP2C9: Life Technologies and Expression Analysis (LTEA) Assay for CYP2C9 using HepaRG (AID 2283484)
In short: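 Differentiated human HepaRG cells in serum-free induction medium were exposed 48 h to chemicals in 8-point half-log series from 100 uM (0.5% DMSO), in duplicate. CYP2C9 mRNA was measured by qRT-PCR, normalized to ACTB/GAPDH/POLR2A, with bidirectional fitting versus DMSO.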

CYP2E1 (gene 1571) = experiment: LTEA_HepaRG_CYP2E1: Life Technologies and Expression Analysis (LTEA) Assay for CYP2E1 using HepaRG (AID 2283485)
In short: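 HepaRG cells in serum-free induction medium exposed 48 h to test chemicals, 8 half-log concentrations up to 100 uM in 0.5% DMSO, duplicate. CYP2E1 mRNA by qRT-PCR, normalized to ACTB, GAPDH, POLR2A; bidirectional fit versus DMSO.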

CYP4A11 (gene 1579) = experiment: LTEA_HepaRG_CYP4A11: Life Technologies and Expression Analysis (LTEA) Assay for CYP4A11 using HepaRG (AID 2283486)
In short: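 Differentiated HepaRG cells, 48 h after plating, exposed in duplicate for 48 h to 8 half-log concentrations up to 100 uM in 0.5% DMSO in serum-free induction medium. CYP4A11 mRNA measured by TaqMan qRT-PCR, normalized to ACTB, GAPDH and POLR2A.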

[3] = read-out: Cytochrome P450 3A4 (Homo sapiens) (UniProt P08684); experiment: LTEA_HepaRG_CYP3A4: Life Technologies and Expression Analysis (LTEA) Assay for CYP3A4 using HepaRG (AID 2283487)
In short: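 In a human hepatic line (HepaRG), duplicate wells were treated 48 h with up to 100 uM chemical in half-log dilutions. Endpoint: CYP3A4 mRNA induction or loss relative to 0.5% DMSO vehicle, by qRT-PCR.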

[4] = read-out: DNA damage-inducible transcript 3 (DDIT3), DDIT3 (gene 1649); experiment: LTEA_HepaRG_DDIT3: Life Technologies and Expression Analysis (LTEA) Assay for DNA damage-inducible transcript 3 (DDIT3) using HepaRG (AID 2283488)
In short: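 Differentiated human HepaRG cells in serum-free induction medium were exposed in duplicate for 48 h to 8 concentrations (top 100 uM, half-log steps, 0.5% DMSO). DDIT3 mRNA measured by TaqMan qRT-PCR, normalized to ACTB/GAPDH/POLR2A; bidirectional fit versus DMSO.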

[5] = read-out: Pro-epidermal growth factor (Homo sapiens) (UniProt P01133); experiment: LTEA_HepaRG_EGF: Life Technologies and Expression Analysis (LTEA) Assay for Epidermal growth factor (EGF) using HepaRG (AID 2283489)
In short: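 HepaRG cells (~100,000/well, 48 h pre-culture) exposed in duplicate for 48 h in serum-free induction medium to 8 half-log concentrations up to 100 uM in 0.5% DMSO. EGF mRNA by qRT-PCR, normalized to ACTB/GAPDH/POLR2A; bidirectional fit versus DMSO.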

[6] = read-out: Early growth response protein 1 (EGR1) transcription factor, EGR1 (gene 1958); experiment: LTEA_HepaRG_EGR1: Life Technologies and Expression Analysis (LTEA) Assay for Early growth response protein 1 (EGR1) transcription factor using HepaRG (AID 2283490)
In short: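 Differentiated HepaRG cells in serum-free induction medium exposed 48 hours, duplicate, to 8 half-log concentrations up to 100 uM in 0.5% DMSO. EGR1 mRNA measured by TaqMan qRT-PCR, normalized to ACTB, GAPDH, POLR2A; bidirectional fit versus DMSO.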

[7] = read-out: Ezrin (EZR), EZR (gene 7430); experiment: LTEA_HepaRG_EZR: Life Technologies and Expression Analysis (LTEA) Assay for Ezrin (EZR) using HepaRG (AID 2283491)
In short: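 Gain or loss of EZR mRNA is scored relative to 0.5% DMSO in human HepaRG cultures treated 48 h with test chemicals in duplicate, eight half-log concentrations from 100 uM.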

[8] = read-out: Cytochrome P450 3A7 (Homo sapiens) (UniProt P24462); experiment: LTEA_HepaRG_CYP3A7: Life Technologies and Expression Analysis (LTEA) Assay for CYP3A7 using HepaRG (AID 2283492)
In short: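 Differentiated HepaRG cells in serum-free induction medium exposed 48 h in duplicate to 8-point half-log series from 100 uM top in 0.5% DMSO. CYP3A7 mRNA by qRT-PCR, normalized to ACTB/GAPDH/POLR2A, bidirectional fit versus DMSO.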

CYP3A5 (gene 1577) = experiment: LTEA_HepaRG_CYP3A5: Life Technologies and Expression Analysis (LTEA) Assay for CYP3A5 using HepaRG (AID 2283493)
In short: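 Differentiated HepaRG cells in serum-free induction medium were dosed 48 h with test chemicals (8-point half-log series, top 100 uM, 0.5% DMSO, duplicate). CYP3A5 mRNA measured by qRT-PCR, normalized to ACTB, GAPDH, POLR2A; bidirectional fit versus DMSO.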

[9] = read-out: Fatty Acid-Binding Protein 1 (FABP1), FABP1 (gene 2168); experiment: LTEA_HepaRG_FABP1: Life Technologies and Expression Analysis (LTEA) Assay for Fatty Acid-Binding Protein 1 (FABP1) using HepaRG (AID 2283494)
In short: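 Differentiated human HepaRG cells exposed 48 h in serum-free induction medium to eight half-log concentrations up to 100 uM (0.5% DMSO), duplicate. FABP1 mRNA by qRT-PCR, normalised to ACTB, GAPDH, POLR2A; bidirectional fitting against DMSO.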

[10] = read-out: Cytochrome P450 4A22 (Homo sapiens) (UniProt Q5TCH4); experiment: LTEA_HepaRG_CYP4A22: Life Technologies and Expression Analysis (LTEA) Assay for Cytochrome P450 4A22 (CYP4A22) using HepaRG (AID 2283495)
In short: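 Differentiated HepaRG cells in serum-free induction medium exposed 48 h in duplicate to eight half-log concentrations up to 100 uM in 0.5% DMSO. CYP4A22 mRNA quantified by TaqMan qRT-PCR, normalized to ACTB, GAPDH and POLR2A; bidirectional fit versus DMSO.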

[11] = read-out: Cytochrome P450 7A1 (Homo sapiens) (UniProt P22680); experiment: LTEA_HepaRG_CYP7A1: Life Technologies and Expression Analysis (LTEA) Assay for Cytochrome P450 7A1 (CYP7A1) using HepaRG (AID 2283496)
In short: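 Gene expression endpoint in human HepaRG liver cells treated for 48 h with test chemicals (up to 100 uM, 0.5% DMSO). Values come from bidirectional concentration-response fitting versus DMSO.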

[12] = read-out: Glutathione S-Transferase (GSTA2), GSTA2 (gene 2939); experiment: LTEA_HepaRG_GSTA2: Life Technologies and Expression Analysis (LTEA) Assay for Glutathione S-Transferase (GSTA2) using HepaRG (AID 2283497)
In short: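 Differentiated human HepaRG cells were exposed in duplicate for 48 h in serum-free induction medium, 8 points from 100 uM top in half-log steps, 0.5% DMSO. GSTA2 mRNA was measured by TaqMan qRT-PCR, normalized to ACTB, GAPDH and POLR2A; bidirectional fit versus DMSO.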

[13] = read-out: Glutamate-cysteine ligase catalytic (GCLC), GCLC (gene 2729); experiment: LTEA_HepaRG_GCLC: Life Technologies and Expression Analysis (LTEA) Assay for Glutamate-cysteine ligase catalytic (GCLC) using HepaRG (AID 2283498)
In short: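 Differentiated HepaRG cells exposed 48 h in serum-free induction medium, eight-point half-log series topping at 100 uM in 0.5% DMSO, duplicates. GCLC mRNA by qRT-PCR normalized to ACTB, GAPDH and POLR2A, fitted bidirectionally versus DMSO.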

[14] = read-out: growth arrest and DNA damage 45 (GADD45G), GADD45G (gene 10912); experiment: LTEA_HepaRG_GADD45G: Life Technologies and Expression Analysis (LTEA) Assay for growth arrest and DNA damage 45 (GADD45G) using HepaRG (AID 2283499)
In short: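 Differentiated human HepaRG cells, 48 h post-plating, exposed 48 h in serum-free induction medium to 8 half-log concentrations (top 100 uM, 0.5% DMSO) in duplicate. GADD45G mRNA measured by Fluidigm TaqMan qRT-PCR, normalized to ACTB, GAPDH, POLR2A; bidirectional fit versus DMSO.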

[15] = read-out: Glutamate-cysteine ligase regulatory (GCLM), GCLM (gene 2730); experiment: LTEA_HepaRG_GCLM: Life Technologies and Expression Analysis (LTEA) Assay for Glutamate-cysteine ligase regulatory (GCLM) using HepaRG (AID 2283500)
In short: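 Differentiated human HepaRG cells exposed 48 h in serum-free induction medium to 8-point half-log concentrations (top 100 uM, 0.5% DMSO), in duplicate. GCLM mRNA quantified by qRT-PCR, normalized to ACTB, GAPDH, POLR2A; bidirectional fitting versus DMSO.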

Measured: AC50

Sequence of Cytochrome P450 3A7 (Homo sapiens) (P24462 whole entry, looked up): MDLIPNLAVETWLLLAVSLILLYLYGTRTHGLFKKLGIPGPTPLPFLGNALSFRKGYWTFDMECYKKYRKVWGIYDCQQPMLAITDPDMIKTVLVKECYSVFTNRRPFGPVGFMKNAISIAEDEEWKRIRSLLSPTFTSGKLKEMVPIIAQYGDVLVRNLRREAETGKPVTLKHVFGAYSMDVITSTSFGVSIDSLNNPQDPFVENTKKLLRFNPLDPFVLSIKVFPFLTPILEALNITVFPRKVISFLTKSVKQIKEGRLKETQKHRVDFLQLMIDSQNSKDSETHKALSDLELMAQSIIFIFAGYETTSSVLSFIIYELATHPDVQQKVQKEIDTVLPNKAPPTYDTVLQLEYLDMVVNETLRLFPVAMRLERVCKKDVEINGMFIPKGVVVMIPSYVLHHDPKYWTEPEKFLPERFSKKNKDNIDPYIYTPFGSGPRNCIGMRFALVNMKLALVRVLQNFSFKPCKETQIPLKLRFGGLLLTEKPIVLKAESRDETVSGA
Sequence of Cytochrome P450 2C19 (Homo sapiens) (P33261 whole entry, looked up): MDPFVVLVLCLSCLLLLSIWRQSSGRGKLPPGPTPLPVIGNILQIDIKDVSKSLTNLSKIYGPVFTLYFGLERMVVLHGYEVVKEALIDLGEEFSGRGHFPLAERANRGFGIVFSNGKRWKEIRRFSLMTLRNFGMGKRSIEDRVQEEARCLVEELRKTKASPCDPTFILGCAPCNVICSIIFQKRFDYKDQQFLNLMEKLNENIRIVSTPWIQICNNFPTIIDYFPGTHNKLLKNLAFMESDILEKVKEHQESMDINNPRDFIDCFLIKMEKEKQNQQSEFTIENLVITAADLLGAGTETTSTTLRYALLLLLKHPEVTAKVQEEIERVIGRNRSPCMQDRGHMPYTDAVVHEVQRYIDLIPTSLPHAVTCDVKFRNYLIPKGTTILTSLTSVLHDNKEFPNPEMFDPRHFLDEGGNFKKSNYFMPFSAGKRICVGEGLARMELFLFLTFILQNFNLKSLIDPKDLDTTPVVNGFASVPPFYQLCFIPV
Sequence of Cytochrome P450 3A4 (Homo sapiens) (P08684 whole entry, looked up): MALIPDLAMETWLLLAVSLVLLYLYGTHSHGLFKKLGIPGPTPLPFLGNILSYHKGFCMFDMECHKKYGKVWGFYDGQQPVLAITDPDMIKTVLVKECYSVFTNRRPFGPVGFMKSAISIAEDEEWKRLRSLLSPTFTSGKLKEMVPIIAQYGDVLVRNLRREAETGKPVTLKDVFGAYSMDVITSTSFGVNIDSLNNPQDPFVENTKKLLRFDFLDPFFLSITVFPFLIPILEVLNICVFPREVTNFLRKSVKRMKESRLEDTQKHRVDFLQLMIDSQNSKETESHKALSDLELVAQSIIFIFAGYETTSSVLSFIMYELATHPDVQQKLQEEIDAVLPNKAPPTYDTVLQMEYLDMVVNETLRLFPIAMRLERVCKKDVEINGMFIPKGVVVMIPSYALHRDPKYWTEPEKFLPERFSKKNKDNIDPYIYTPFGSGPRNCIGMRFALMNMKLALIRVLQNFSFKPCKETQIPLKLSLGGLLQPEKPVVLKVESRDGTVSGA

CCc1nn(C)c(C(=O)NCc2ccc(C(C)(C)C)cc2)c1Cl
active: [1] 0.346 µM | [2] 20.7 µM | CYP2C8 (gene 1558) 0.414 µM | CYP2C9 (gene 1559) 5.99 µM | CYP2E1 (gene 1571) 0.507 µM | CYP4A11 (gene 1579) 0.393 µM | [3] 13.3 µM | [4] 0.738 µM | [5] 50 µM | [6] 50 µM | [8] 0.35 µM | CYP3A5 (gene 1577) 88.9 µM | [9] 5 µM | [10] 0.677 µM | [11] 11.9 µM | [12] 11.9 µM | [13] 50 µM | [14] 0.6 µM | [15] 12.2 µM
inactive: [7]

C#CCOS(=O)OC1CCCCC1Oc1ccc(C(C)(C)C)cc1 (stereo not drawn)
inactive: [6] | [7] | [10]
active: [1] 26.6 µM | [2] 26.3 µM | CYP2C8 (gene 1558) 29.9 µM | CYP2C9 (gene 1559) 25.6 µM | CYP2E1 (gene 1571) 22.6 µM | CYP4A11 (gene 1579) 25.9 µM | [3] 28.8 µM | [4] 15.2 µM | [5] 29.4 µM | [8] 29.5 µM | CYP3A5 (gene 1577) 30.1 µM | [9] 18.7 µM | [11] 26.6 µM | [12] 27.7 µM | [13] 28.2 µM | [14] 12.7 µM | [15] 9.92 µM

COc1nc(NC(C)C)nc(NC(C)C)n1
active: [1] 6.01 µM | [2] 9.99 µM | CYP2E1 (gene 1571) 37 µM | [3] 7.19 µM | [9] 23.1 µM
inactive: all other assays above

COP(=S)(OC)Oc1nc(Cl)c(Cl)cc1Cl
inactive: all assays above

O=C(O)c1nc(Cl)ccc1Cl
inactive: [1] | [2] | CYP2C8 (gene 1558) | CYP2C9 (gene 1559) | CYP2E1 (gene 1571) | CYP4A11 (gene 1579) | [3] | [4] | [5] | [6] | [7] | [8] | CYP3A5 (gene 1577) | [9] | [10] | [11] | [12] | [13] | [14] | [15]
active: CYP2E1 (gene 1571) 17.6 µM | [9] 33.4 µM | [12] 50 µM

CNC(=O)ON=CC(C)(C)SC
active: [1] 50 µM
inactive: all other assays above

CN(C)C(=S)SSC(=S)N(C)C
active: [1] 50 µM
inactive: all other assays above

C=CC1(C)OC(=O)N(c2cc(Cl)cc(Cl)c2)C1=O (stereo not drawn)
active: [1] 7.99 µM | [2] 18.4 µM | CYP2C8 (gene 1558) 16.7 µM | CYP2E1 (gene 1571) 40.1 µM | [3] 13.6 µM | [8] 20.8 µM
inactive: all other assays above

COP(N)(=O)SC (stereo not drawn)
inactive: all assays above

OC(c1ccc(Cl)cc1)(c1cncnc1)c1ccccc1Cl (stereo not drawn)
inactive: [6] | [7] | CYP3A5 (gene 1577)
active: [1] 91.3 µM | [2] 89.6 µM | CYP2C8 (gene 1558) 83.6 µM | CYP2C9 (gene 1559) 83.7 µM | CYP2E1 (gene 1571) 46.7 µM | CYP4A11 (gene 1579) 70.4 µM | [3] 11.4 µM | [4] 71.8 µM | [5] 34.1 µM | [8] 11.9 µM | [9] 80.4 µM | [10] 72.9 µM | [11] 77 µM | [12] 74.8 µM | [13] 50 µM | [14] 68.7 µM | [15] 57.8 µM
